From PubChem BioAssay (NCI)
This is part of a sample that, as a whole, favours compounds with a hit. Of some 79,000 tested, about 15% had one in any assay. Active and inactive are the calls of the source. Rule as the data show it: active = growth inhibition above about 70%; inactive = the rest.

What was measured:
[1] = NCI Yeast Anticancer Drug Screen. Data for the rad50 strain (AID 155);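 also: 0% = growth of vehicle-only cultures of the same strain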; conditions: S. cerevisiae rad50 strain growth inhibition, active compounds read high
How it was run: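 Yeast carrying a defined DNA repair defect were exposed to test compounds, and growth was compared with vehicle-treated controls to give percent inhibition.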

[2] = NCI Yeast Anticancer Drug Screen. Data for the mec2-1 strain (AID 157); conditions: S. cerevisiae mec2-1 strain, active compounds read high
How it was run: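 Yeast mec2-1 mutant treated with compound. Readout: growth inhibition vs vehicle controls.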

[3] = NCI Yeast Anticancer Drug Screen. Data for the sgs1 mgt1 strain (AID 161);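 also: 0% = growth of cultures given vehicle only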; conditions: S. cerevisiae sgs1 mgt1 strain, active compounds read high
How it was run: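 Test agents were incubated with a DNA-repair-mutant yeast strain. Growth was then read and compared against vehicle-treated controls.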

[4] = NCI Yeast Anticancer Drug Screen. Data for the cln2 rad14 strain (AID 165);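 also: 0% = growth equal to vehicle treated cultures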; conditions: S. cerevisiae cln2 rad14 strain, active compounds read high
How it was run: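 cln2 rad14 yeast strain; compound exposure; growth inhibition read vs vehicle controls.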

[5] = NCI Yeast Anticancer Drug Screen. Data for the bub3 strain (AID 167); conditions: S. cerevisiae bub3 mutant strain, active compounds read high
How it was run: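 Compounds were applied to a genetically altered yeast strain carrying a cell-cycle control defect. Growth inhibition was scored against vehicle-treated controls.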

[6] = NCI Yeast Anticancer Drug Screen. Data for the mlh1 rad18 strain (AID 175); conditions: S. cerevisiae mlh1 rad18 strain growth inhibition, active compounds read high
How it was run: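 Yeast w/ defined DNA-repair lesions; compound exposure; growth vs vehicle controls → % inhibition.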

[7] = at 5.0 µM (retest, dose inferred, filed as 0.5)
[8] = at 50.0 µM (retest, dose inferred, filed as 5.0)

Measured: growth inhibition

Cc1cc(N2C(=O)CCSC2=S)c([N+](=O)[O-])cc1C
inactive: [1]; [7] 32% | [2]; [7] 7% | [3]; [7] 60% | [4]; [7] -5% | [5]; [7] 14% | [6]; [7] 65%
active: [1]; [8] 99% | [1]; at 50.0 µM 99.3% | [2]; [8] 99% | [2]; at 50.0 µM 99.6% | [3]; [8] 99% | [3]; at 50.0 µM 99.5% | [4]; [8] 98% | [4]; at 50.0 µM 98.5% | [5]; [8] 99% | [5]; at 50.0 µM 99.5% | [6]; [8] 99% | [6]; at 50.0 µM 99.4%

O=C(O)CCCCCCCCC(=O)O.[Ag]
active: [1]; [7] 99% | [1]; [8] 99% | [1]; at 50.0 µM 90.2% | [2]; [7] 99% | [2]; [8] 99% | [2]; at 50.0 µM 93% | [3]; [7] 100% | [3]; [8] 99% | [3]; at 50.0 µM 93.8% | [4]; [7] 70% | [4]; [8] 99% | [4]; at 50.0 µM 92.2% | [5]; [7] 99% | [5]; [8] 99% | [5]; at 50.0 µM 92.5% | [6]; [7] 99% | [6]; [8] 99% | [6]; at 50.0 µM 91.5%

COc1cc(C2=NCCO2)cc(OC)c1OC
inactive: [1]; [7] -158% | [1]; [8] -155% | [1]; at 50.0 µM 9.4% | [2]; [7] -45% | [2]; [8] -52% | [2]; at 50.0 µM -5.5% | [3]; [7] -62% | [3]; [8] -60% | [3]; at 50.0 µM -3.85% | [4]; [7] -59% | [4]; [8] -62% | [4]; at 50.0 µM 61.9% | [5]; [7] -67% | [5]; [8] -79% | [5]; at 50.0 µM 0.55% | [6]; [7] -196% | [6]; [8] -117% | [6]; at 50.0 µM 3.95%

CC1CCCN(c2cc(N(C)C)c([N+](=O)[O-])cc2F)C1 (configuration not stated)
active: [5]; [8] 86% | [5]; at 50.0 µM 71.8%
inactive: [1]; [7] 34% | [1]; [8] 47% | [1]; at 50.0 µM 32.2% | [2]; [7] 35% | [2]; [8] 49% | [2]; at 50.0 µM 11.7% | [3]; [7] 37% | [3]; [8] 59% | [3]; at 50.0 µM 38.2% | [4]; [7] 34% | [4]; [8] 46% | [4]; at 50.0 µM 51.5% | [5]; [7] 41% | [6]; [7] 45% | [6]; [8] 67% | [6]; at 50.0 µM 37.5%

Nc1ccc(O)c(=O)cc1
active: [5]; at 50.0 µM 76.6%
inactive: [1]; [7] -1% | [1]; [8] 1% | [1]; at 50.0 µM 50.2% | [2]; [7] -40% | [2]; [8] 11% | [2]; at 50.0 µM 45.1% | [3]; [7] 0% | [3]; [8] 18% | [3]; at 50.0 µM 62.2% | [4]; [7] -2% | [4]; [8] 0% | [4]; at 50.0 µM 25.1% | [5]; [7] -8% | [5]; [8] 4% | [6]; [7] -2% | [6]; [8] 15% | [6]; at 50.0 µM 59.9%

COC(=O)/C(=C/C=C(c1ccccc1)c1ccccc1)N(C(C)=O)C(C)=O
inactive: [1]; [7] 0% | [1]; [8] 13% | [2]; [7] 2% | [2]; [8] 25% | [3]; [7] 1% | [3]; [8] 67% | [4]; [7] 3% | [4]; [8] 7% | [5]; [7] -1% | [5]; [8] 11% | [6]; [7] -3% | [6]; [8] 39%
active: [1]; at 50.0 µM 99.4% | [2]; at 50.0 µM 99.6% | [3]; at 50.0 µM 99.6% | [4]; at 50.0 µM 99.4% | [5]; at 50.0 µM 99.7% | [6]; at 50.0 µM 99.6%

[Cu+2].[NH-]c1ccccc1O.[NH-]c1ccccc1[OH2+]
inactive: [1]; [7] 7% | [1]; [8] 69% | [1]; at 50.0 µM 50.6% | [2]; [7] 20% | [2]; at 50.0 µM 46.6% | [3]; [7] 15% | [3]; [8] 67% | [3]; at 50.0 µM 60.4% | [4]; [7] 11% | [4]; [8] 59% | [4]; at 50.0 µM 35.8% | [5]; [7] 45% | [5]; [8] 67% | [6]; [7] 28%
active: [2]; [8] 80% | [5]; at 50.0 µM 75.8% | [6]; [8] 82% | [6]; at 50.0 µM 75.6%

CCCCCCCCCCCC(=O)[O][Sn]([CH2]C)([CH2]C)[O]C(=O)CCCCCCCCCCC
inactive: [1]; [7] 7% | [1]; [8] 5% | [2]; [7] 2% | [2]; [8] 2% | [3]; [7] 3% | [3]; [8] 44% | [4]; [7] 5% | [4]; [8] 0% | [4]; at 50.0 µM 48.1% | [5]; [7] 3% | [5]; [8] -7% | [5]; at 50.0 µM 16.4% | [6]; [7] 4% | [6]; [8] 12%
active: [1]; at 50.0 µM 79.3% | [2]; at 50.0 µM 88.3% | [3]; at 50.0 µM 95.8% | [6]; at 50.0 µM 88.7%

C[N+]1(C)C/C(=C\C=C\c2ccccc2)C(=O)/C(=C/C=C/c2ccccc2)C1
inactive: [1]; [7] 17% | [1]; [8] 17% | [2]; [7] 9% | [2]; [8] 9% | [3]; [7] 17% | [3]; [8] 17% | [4]; [7] 0% | [4]; [8] 0% | [5]; [7] -2% | [5]; [8] -2% | [6]; [7] 9% | [6]; [8] 9%
active: [1]; at 50.0 µM 93.2% | [2]; at 50.0 µM 92.1% | [3]; at 50.0 µM 92.6% | [4]; at 50.0 µM 91.5% | [5]; at 50.0 µM 93.9% | [6]; at 50.0 µM 92.5%
